Assay results from publication PMC11006913.
Positions count from the first letter of the chain named.

Columns and labels:
Experiment in all cases: PBM; 200 nM protein, PBS
Settings in all cases: dsDNA, one strand shown
PAX4 [1] = molecular target: T1, PAX4 (Homo sapiens, UniProt O43316 9-242, R200K)
T1 sequence: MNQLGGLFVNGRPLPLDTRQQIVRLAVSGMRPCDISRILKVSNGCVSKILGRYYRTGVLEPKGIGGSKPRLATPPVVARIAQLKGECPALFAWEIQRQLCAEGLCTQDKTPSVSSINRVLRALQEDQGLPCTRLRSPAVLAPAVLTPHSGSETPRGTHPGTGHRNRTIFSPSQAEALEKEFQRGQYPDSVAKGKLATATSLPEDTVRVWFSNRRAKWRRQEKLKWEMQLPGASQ

PAX4 [2] = molecular target: T2, PAX4 (Homo sapiens, UniProt O43316 9-242)
T2 sequence: T1 sequence with K192R

PAX4 [3] = molecular target: T3, PAX4 (Homo sapiens, UniProt O43316 9-242, R200Q)
T3 sequence: T1 sequence with K192Q

PAX4 [4] = molecular target: T4, PAX4 (Homo sapiens, UniProt O43316 9-242, F177V)
T4 sequence: T1 sequence with F169V, K192R

PAX4 [5] = molecular target: T5, PAX4 (Homo sapiens, UniProt O43316 9-242, F177Y)
T5 sequence: T1 sequence with F169Y, K192R

PAX4 [6] = molecular target: T6, PAX4 (Homo sapiens, UniProt O43316 9-242, R227W)
T6 sequence: T1 sequence with K192R, R219W

VAX1 [7] = molecular target: VAX1 (Homo sapiens, UniProt Q5SQQ9 86-172)
VAX1 [8] = molecular target: VAX1 (Homo sapiens, UniProt Q5SQQ9 86-172, T142I)
VAX1 [9] = molecular target: VAX1 (Homo sapiens, UniProt Q5SQQ9 86-172, K157R)
PROP1 [10] = molecular target: PROP1 (Homo sapiens, UniProt O75360 56-141)
PROP1 [11] = molecular target: PROP1 (Homo sapiens, UniProt O75360 56-141, R99H)
PROP1 [12] = molecular target: PROP1 (Homo sapiens, UniProt O75360 56-141, F88S)
Sequence of PROP1 (Homo sapiens, UniProt O75360 56-141, F88S) (O75360 56-141 F88S): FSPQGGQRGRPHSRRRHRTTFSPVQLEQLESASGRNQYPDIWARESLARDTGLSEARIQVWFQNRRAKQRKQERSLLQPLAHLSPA

Sequence of VAX1 (Homo sapiens, UniProt Q5SQQ9 86-172, T142I) (Q5SQQ9 86-172 T142I): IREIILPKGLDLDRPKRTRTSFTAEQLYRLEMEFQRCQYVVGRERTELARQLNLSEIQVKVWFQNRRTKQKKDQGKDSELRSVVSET
Sequence of VAX1 (Homo sapiens, UniProt Q5SQQ9 86-172) (Q5SQQ9 86-172): as the sequence (Q5SQQ9 86-172 T142I) above, with I57T counted along it
Sequence of PROP1 (Homo sapiens, UniProt O75360 56-141, R99H) (O75360 56-141 R99H): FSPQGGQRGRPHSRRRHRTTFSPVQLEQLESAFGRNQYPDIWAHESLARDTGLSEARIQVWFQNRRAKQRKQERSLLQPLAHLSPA
Sequence of VAX1 (Homo sapiens, UniProt Q5SQQ9 86-172, K157R) (Q5SQQ9 86-172 K157R): as the sequence (Q5SQQ9 86-172 T142I) above, with I57T, K72R counted along it
Sequence of PROP1 (Homo sapiens, UniProt O75360 56-141) (O75360 56-141): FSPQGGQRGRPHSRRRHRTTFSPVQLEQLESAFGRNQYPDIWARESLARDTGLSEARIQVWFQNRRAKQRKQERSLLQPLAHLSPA

Sequence	binding signal (PAX4 [1])	binding signal (PAX4 [2])	binding signal (PAX4 [3])	binding signal (PAX4 [4])	binding signal (PAX4 [5])	binding signal (PAX4 [6])	binding signal (VAX1 [7])	binding signal (VAX1 [8])	binding signal (VAX1 [9])	binding signal (PROP1 [10])	binding signal (PROP1 [11])	binding signal (PROP1 [12])
GCCAGAGC	9.17 upbm affinity estimate (log intensity, higher = more binding, comparable within an allelic series)	9.13 upbm affinity estimate (log intensity, higher = more binding, comparable within an allelic series)	9.26 upbm affinity estimate (log intensity, higher = more binding, comparable within an allelic series)	9.3 upbm affinity estimate (log intensity, higher = more binding, comparable within an allelic series)	9.28 upbm affinity estimate (log intensity, higher = more binding, comparable within an allelic series)	9.34 upbm affinity estimate (log intensity, higher = more binding, comparable within an allelic series)						
AGACAGCT	9.26 upbm affinity estimate (log intensity, higher = more binding, comparable within an allelic series)	9.25 upbm affinity estimate (log intensity, higher = more binding, comparable within an allelic series)	9.61 upbm affinity estimate (log intensity, higher = more binding, comparable within an allelic series)	9.5 upbm affinity estimate (log intensity, higher = more binding, comparable within an allelic series)	9.46 upbm affinity estimate (log intensity, higher = more binding, comparable within an allelic series)	9.5 upbm affinity estimate (log intensity, higher = more binding, comparable within an allelic series)						
CTGGGCCC	9.08 upbm affinity estimate (log intensity, higher = more binding, comparable within an allelic series)	8.93 upbm affinity estimate (log intensity, higher = more binding, comparable within an allelic series)	9.11 upbm affinity estimate (log intensity, higher = more binding, comparable within an allelic series)	8.97 upbm affinity estimate (log intensity, higher = more binding, comparable within an allelic series)	9.09 upbm affinity estimate (log intensity, higher = more binding, comparable within an allelic series)	9.02 upbm affinity estimate (log intensity, higher = more binding, comparable within an allelic series)						
TAATTCGA	11.8 upbm affinity estimate (log intensity, higher = more binding, comparable within an allelic series)	12.4 upbm affinity estimate (log intensity, higher = more binding, comparable within an allelic series)	11.7 upbm affinity estimate (log intensity, higher = more binding, comparable within an allelic series)	10.6 upbm affinity estimate (log intensity, higher = more binding, comparable within an allelic series)	11.2 upbm affinity estimate (log intensity, higher = more binding, comparable within an allelic series)	11 upbm affinity estimate (log intensity, higher = more binding, comparable within an allelic series)						
CGCCTGCA	9.25 upbm affinity estimate (log intensity, higher = more binding, comparable within an allelic series)	9.25 upbm affinity estimate (log intensity, higher = more binding, comparable within an allelic series)	9.33 upbm affinity estimate (log intensity, higher = more binding, comparable within an allelic series)	9.34 upbm affinity estimate (log intensity, higher = more binding, comparable within an allelic series)	9.3 upbm affinity estimate (log intensity, higher = more binding, comparable within an allelic series)	9.34 upbm affinity estimate (log intensity, higher = more binding, comparable within an allelic series)						
CCAAGTCC	9.27 upbm affinity estimate (log intensity, higher = more binding, comparable within an allelic series)	9.3 upbm affinity estimate (log intensity, higher = more binding, comparable within an allelic series)	9.4 upbm affinity estimate (log intensity, higher = more binding, comparable within an allelic series)	9.27 upbm affinity estimate (log intensity, higher = more binding, comparable within an allelic series)	9.25 upbm affinity estimate (log intensity, higher = more binding, comparable within an allelic series)	9.38 upbm affinity estimate (log intensity, higher = more binding, comparable within an allelic series)						
GAGCTCGC	9.35 upbm affinity estimate (log intensity, higher = more binding, comparable within an allelic series)	9.28 upbm affinity estimate (log intensity, higher = more binding, comparable within an allelic series)	9.32 upbm affinity estimate (log intensity, higher = more binding, comparable within an allelic series)	9.23 upbm affinity estimate (log intensity, higher = more binding, comparable within an allelic series)	9.12 upbm affinity estimate (log intensity, higher = more binding, comparable within an allelic series)	9.26 upbm affinity estimate (log intensity, higher = more binding, comparable within an allelic series)						
GTGAATTA	11.6 upbm affinity estimate (log intensity, higher = more binding, comparable within an allelic series)	12.2 upbm affinity estimate (log intensity, higher = more binding, comparable within an allelic series)	11.5 upbm affinity estimate (log intensity, higher = more binding, comparable within an allelic series)	10.5 upbm affinity estimate (log intensity, higher = more binding, comparable within an allelic series)	11 upbm affinity estimate (log intensity, higher = more binding, comparable within an allelic series)	10.9 upbm affinity estimate (log intensity, higher = more binding, comparable within an allelic series)						
CAGGCAGG	9.45 upbm affinity estimate (log intensity, higher = more binding, comparable within an allelic series)	8.98 upbm affinity estimate (log intensity, higher = more binding, comparable within an allelic series)	9.63 upbm affinity estimate (log intensity, higher = more binding, comparable within an allelic series)	9.47 upbm affinity estimate (log intensity, higher = more binding, comparable within an allelic series)	9.56 upbm affinity estimate (log intensity, higher = more binding, comparable within an allelic series)	9.49 upbm affinity estimate (log intensity, higher = more binding, comparable within an allelic series)	7.2 upbm affinity estimate (log intensity, higher = more binding, comparable within an allelic series)	7.22 upbm affinity estimate (log intensity, higher = more binding, comparable within an allelic series)	7 upbm affinity estimate (log intensity, higher = more binding, comparable within an allelic series)			
ACCGAGCC	9.37 upbm affinity estimate (log intensity, higher = more binding, comparable within an allelic series)	9.52 upbm affinity estimate (log intensity, higher = more binding, comparable within an allelic series)	9.41 upbm affinity estimate (log intensity, higher = more binding, comparable within an allelic series)	9.22 upbm affinity estimate (log intensity, higher = more binding, comparable within an allelic series)	9.25 upbm affinity estimate (log intensity, higher = more binding, comparable within an allelic series)	9.41 upbm affinity estimate (log intensity, higher = more binding, comparable within an allelic series)				6.86 upbm affinity estimate (log intensity, higher = more binding, comparable within an allelic series)	6.94 upbm affinity estimate (log intensity, higher = more binding, comparable within an allelic series)	6.77 upbm affinity estimate (log intensity, higher = more binding, comparable within an allelic series)
CATGTTAG	10.7 upbm affinity estimate (log intensity, higher = more binding, comparable within an allelic series)	10.8 upbm affinity estimate (log intensity, higher = more binding, comparable within an allelic series)	10.7 upbm affinity estimate (log intensity, higher = more binding, comparable within an allelic series)	10.1 upbm affinity estimate (log intensity, higher = more binding, comparable within an allelic series)	10.2 upbm affinity estimate (log intensity, higher = more binding, comparable within an allelic series)	10.3 upbm affinity estimate (log intensity, higher = more binding, comparable within an allelic series)						
